According to the supplement of paper PMC6555819:

Assays:
Test in all cases: PBM binding z-score (relative to random genomic background probes); higher = stronger binding; sequences stand for … in GC…GCGATTGACAGCGTAGAATGAAGG
[1] = tested on: PPARg:RXRa DBDmut IVT, anti-RXR (DBD mutation: RXRa K156A/R161A, NR concentration 270 nM, RXRa partner concentration 90 nM)
Outline: (§1)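 On custom Agilent 4×180K arrays, double-stranded probes with 34-nt variable regions carried direct-repeat seeds, single-nucleotide variants, half-site ablations or random human genomic background. Ligand-free nuclear receptor dimers were applied for 1 h, and binding was read with antibodies against each partner (one per run). Binding z-scores come from regression-normalized fluorescence, with the random background probes as reference.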

[2] = tested on: PPARg:RXRa IVT, anti-PPARg (NR concentration 270 nM, RXRa partner concentration 90 nM)
Outline: as §1

[3] = tested on: PPARg DBDmut:RXRa IVT, anti-PPARg (DBD mutation: PPARg1 K132A/R137A, NR concentration 270 nM, RXRa partner concentration 90 nM)
Outline: as §1

[4] = tested on: PPARg DBDmut IVT, anti-PPARg (DBD mutation: PPARg1 K132A/R137A, NR concentration 270 nM)
Outline: as §1

[5] = tested on: PPARg homodimer (NR concentration 180 nM)
Outline: as §1

[6] = tested on: PXR:RXRa (NR concentration 270 nM, RXRa partner concentration 90 nM)
Outline: as §1

[7] = tested on: PXR homodimer (NR concentration 270 nM)
Outline: as §1

[8] = tested on: RARa:RXR (NR concentration 270 nM, RXRa partner concentration 90 nM)
Outline: as §1

[9] = tested on: RARa homodimer (NR concentration 270 nM)
Outline: as §1

[10] = tested on: RARb:RXRa (NR concentration 270 nM, RXRa partner concentration 90 nM)
Outline: as §1

Sequence | PBM binding z-score [1] | PBM binding z-score [2] | PBM binding z-score [3] | PBM binding z-score [4] | PBM binding z-score [5] | PBM binding z-score [6] | PBM binding z-score [7] | PBM binding z-score [8] | PBM binding z-score [9] | PBM binding z-score [10]
TCATATAGGTAAACAGGTGAACGTCCGTAAGTTA | 5.34 | 5.19 | 1.47 | 1 | 1.69 | 1.09 | 0.569 | 1.4 | 1.29 | 0.977
GCTATTTGGTCAGTAAAAGGTCACACACCGGTCG | 1.19 | 3.03 | 0.901 | 1.1 | 3.8 | 5.12 | 1.46 | 5.67 | 2.38 | 4.45
CAAACCAGGTCACCGGAAGGTCAAAGTCCGCATG | 5.78 | 6.75 | 1.83 | 1.5 | 9.32 | 6.5 | 3.77 | 8.09 | 3.77 | 5.33
CCGACTGGGGCAGAAAGGCTACCATACCATCCGG | 0.897 | 0.918 | -0.746 | -1.37 | -0.0679 | -0.836 | -0.377 | -0.589 | 0.0496 | 0.362
TATACAGGGTCAAAGGACAGAGTACGAATGTCGA | 2.27 | 4.9 | 3.23 | 2.81 | 2.18 | 3.68 | 1.01 | 4.56 | 1.66 | 4.55
TTACCAAGGTGCAGGTCGTTGATCCCTCTGTAGA | -0.00827 | 0.492 | -0.281 | -1.32 | -0.014 | 0.4 | 0.135 | 0.7 | -0.516 | 0.624
TGAATGAGGTTAAAGATCAGGGAGCGTGGCGTCG | 2.38 | 3.63 | 0.471 | -0.164 | 0.404 | 1.83 | -0.192 | 2.89 | -0.32 | 1.78
ACTCGGAGGACAAAGATCAGAGCTACGCCAGTGA | 0.131 | -0.127 | -1.09 | -0.113 | -0.398 | -0.522 | -0.433 | -0.384 | -0.637 | 0.778
CGAACGAGGGAATGAGTTGATAGCAAATGCCGAT | -0.446 | -0.487 | -0.561 | 0.167 | -0.451 | -0.632 | -0.33 | -0.875 | -0.143 | -0.567
ACATGTAGGTTATCGGGTCATTCAGTTTGCGCAT | 6.89 | 6.82 | 3.46 | 3.12 | 5.01 | 4.02 | 6.61 | 3.88 | 2.25 | 2.61
ATCTCTAGGTAACAAGTTCAGTGAAAGAGAGGAC | 3.46 | 3.2 | 1.03 | 1.64 | 1.58 | 1.71 | 2.41 | 0.933 | 1.19 | 1.85
ACTAGCAGGCCAAATTTGGGTCACTCAAACAAAG | 2.87 | 4.17 | 0.302 | 0.302 | 0.993 | 0.803 | -0.346 | 1.72 | -0.199 | 1.54
GATACAGGCTCAAGGCCAGAGTACGCGTATTGAT | -0.731 | -0.511 | -0.646 | -1.16 | -1.02 | -0.534 | 0.0448 | -0.806 | -0.764 | -0.0838
CAAACTAGGTCACAGAGGTCAAAGACCGTGCGTA | 8.39 | 9.08 | 7.99 | 2.78 | 5.75 | 6.86 | 10.2 | 7.44 | 2.59 | 5.37
CCGACTGGGGCATAAGGGTACCATAAGCCAGCCC | 1.55 | 1.97 | -1.37 | -1.11 | -0.201 | -0.472 | -0.387 | -0.246 | -0.606 | 0.641
CCGACTGGGGCAAAGGTTTCCATACTCAGTACGA | 5.1 | 4.87 | -0.186 | -0.49 | 0.0767 | -0.0306 | -0.339 | 0.0342 | -0.339 | 0.737
AGTCAAAGTTCATCTAGGAAACGTAAGATATGCT | 0.0279 | 2.61 | 1.09 | 0.7 | 2.32 | 4.53 | 3.68 | 3.18 | 1.09 | 5.02
ATCTCTAGATAAAAGTTCAGTGAATCCCGAGGAT | -0.00193 | 0.486 | 1.04 | 0.904 | 1.13 | 1.57 | 1.32 | 0.986 | 0.594 | 2.13
CCGACTGCGGCAGAAAGGTTACCATACCATCCGG | -0.1 | 0.0365 | -0.709 | -0.931 | 0.55 | 1.05 | -0.0131 | 1.42 | -0.186 | 1.29
AGTCCAAGTTCATCTAGGTAACGTAAGATATGCT | 0.673 | 2.16 | 1.06 | 0.824 | 1.01 | 3.95 | 5.64 | 1.67 | 0.0751 | 3.3
TCATATAGGTAATACAGGTGGAAGTCGGCATCTA | 4.03 | 2.31 | 1.36 | 0.905 | 0.801 | 0.571 | 0.602 | 0.763 | 1.5 | 0.515
ACTAGTTGGCCAGCTGAGGTCACACACAATTCGG | 0.715 | 1.85 | 0.578 | 0.0549 | 2.34 | 4.59 | 1.49 | 4.57 | 0.503 | 3.19
CCTAGTTGGTCAGGAGGTCACTCACCGGATATGA | 1.33 | 2.97 | 0.254 | 0.0226 | 3.04 | 3.74 | 0.903 | 3.94 | 2.42 | 3.41
TCTTGTAGATCAAACAGGTTAAGAAAGCCTGAGT | 1.7 | 0.783 | 1.28 | 0.534 | -0.369 | 0.754 | 0.338 | 0.849 | 0.0835 | 0.288
